# Assay results reported in PubChem BioAssay.
# Active and inactive are the calls of the source.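 How the source made its calls: active means compounds killing one labelled cell type while sparing the other, by normalised counts and ratio limits, not self-fluorescent; inactive means the rest.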 Numbered stars: 1 amine (or outer) side, 2 acyl side, 3 side chain; on linkers, the order of the positions; unused ones are H or OH. Bridge positions count the residues as written; N and C are the ends. Square brackets hold non-standard residues; d marks the D form. Peptide text beside a SMILES is read from it. * marks the point of attachment. ξ: configuration not given here. ΔAla(E,3-NHCONH2) = NC(=O)N/C=C(/N)C(=O)O; X1 = NC1=NCCC(C(N[*:1])C(=O)[*:2])N1; Heptanoyl(6-Me) = CC(C)CCCCC(=O)*; ξβ3hOrn = NCCCC(N)CC(=O)*; Dab = NCC[CH](N)C(=O)O; Dap = NC[CH](N)C(=O)O
# Assay: EMT-state selective cytotoxicity in co-culture – imaging, PC-3E GFP, TEM4-18 mCherry, primary screen (AID 1345086);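 further: normalised mesenchymal count divided by normalised epithelial count so high means epithelial killing; cells exposed to compound for 72 h before imaging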
# Conditions: PC-3E GFP / TEM4-18 mCherry co-culture, imaging cell counts; at 1 µM; actives lie on both sides; counts scaled to control wells, 1 = unselective
row,SMILES,red/green cell ratio (normalised)
1,CCCCC(=O)O[C@]1(C(=O)CO)CCC2C3CCC4=CC(=O)CC[C@]4(C)C3[C@@H](O)C[C@@]21C (some centres not stated),1.41 (inactive)
2,CCCCC/C=C/CCC(=O)N[C@H]1[C@H](Oc2c3cc4cc2Oc2ccc(cc2Cl)[C@@H](O[C@@H]2O[C@H](CO)[C@@H](O)[C@H](O)[C@H]2NC(C)=O)[C@@H]2NC(=O)[C@H](NC(=O)[C@@H]4NC(=O)[C@H]4NC(=O)C(Cc5ccc(c(Cl)c5)O3)NC(=O)[C@H](N)c3ccc(O)c(c3)Oc3cc(O)cc4c3)c3ccc(O)c(c3)-c3c(OC4O[C@H](CO)[C@@H](O)[C@H](O)[C@@H]4O)cc(O)cc3[C@@H](C(=O)O)NC2=O)O[C@H](CO)[C@@H](O)[C@@H]1O (some centres not stated),1.02 (inactive)
3,CC(C)(C)NCC(O)COc1cccc2c1CCCC2=O (configuration not stated),1.02 (inactive)
4,CC(C)CCCC(C)[C@H]1CCC2C3CC=C4C[C@@H](O)CC[C@]4(C)C3CC[C@@]21C (some centres not stated),1.04 (inactive)
5,CCC(=O)OCC(=O)[C@@]1(OC(=O)CC)[C@@H](C)CC2C3CCC4=CC(=O)C=C[C@]4(C)C3(F)[C@@H](O)C[C@@]21C (some centres not stated),1.32 (inactive)
6,CC(=O)Nc1ccc(S(=O)(=O)Nc2onc(C)c2C)cc1,0.94 (inactive)
7,CO/N=C(\C(=O)NC1C(=O)N2C(C(=O)OCOC(=O)C(C)(C)C)=C(/C=C\c3scnc3C)CSC12)c1csc(N)n1 (configuration not stated),0.92 (inactive)
8,CC1C/C=C/C=C/C=C/C=C/C(O[C@@H]2O[C@H](C)[C@@H](O)[C@H](N)[C@@H]2O)CC2OC(O)(CC(O)CC3OC3/C=C/C(=O)O1)CC(O)C2C(=O)O (some centres not stated),1.02 (inactive)
9,C[C@]12CCC(=O)C=C1C=CC1C2CC[C@@]2(C)C1CC[C@@]21CCC(=O)O1 (some centres not stated),0.76 (inactive)
10,CC(C)c1c(C(=O)c2ccccc2)c(-c2ccccc2)c(-c2ccc(F)cc2)n1CC[C@@H](O)C[C@@H](O)CC(=O)O,0.86 (inactive)
11,CC(CCC(=O)O)[C@H]1CCC2C3C(=O)C[C@@H]4CC(=O)CC[C@]4(C)C3CC(=O)[C@@]21C (some centres not stated),1.13 (inactive)
12,CC(=O)Nc1cc2ccccc2oc1=O,0.74 (inactive)
13,CCCCCCCCCCC[C@@H](C[C@H]1OC(=O)[C@H]1CCCCCC)OC(=O)[C@@H](CC(C)C)NC=O,1.11 (inactive)
14,CC(=O)OCC(=O)[C@@]12OC(C)(C)O[C@@H]1CC1C3C[C@H](F)C4=CC(=O)C=C[C@]4(C)[C@@]3(F)[C@@H](O)C[C@@]12C (some centres not stated),1.1 (inactive)
15,CC[C@@H]1OC(=O)C[C@@H](O)[C@H](C)[C@@H](O[C@@H]2O[C@H](C)[C@@H](O)[C@H](N(C)C)[C@H]2O)[C@@H](CCN2C[C@H](C)C[C@H](C)C2)C[C@@H](C)C(=O)/C=C/C(C)=C\[C@@H]1CO[C@@H]1O[C@H](C)[C@@H](O)[C@@H](OC)[C@H]1OC,0.98 (inactive)
16,O=C(OC[C@H]1O[C@H](OC(=O)c2cc(O)c(O)c(OC(=O)c3cc(O)c(O)c(O)c3)c2)[C@H](OC(=O)c2cc(O)c(O)c(OC(=O)c3cc(O)c(O)c(O)c3)c2)[C@@H](OC(=O)c2cc(O)c(O)c(OC(=O)c3cc(O)c(O)c(O)c3)c2)[C@@H]1OC(=O)c1cc(O)c(O)c(OC(=O)c2cc(O)c(O)c(O)c2)c1)c1cc(O)c(O)c(OC(=O)c2cc(O)c(O)c(O)c2)c1,1.23 (inactive)
17,CC(C)C1CCC(C(=O)N[C@@H](Cc2ccccc2)C(=O)O)CC1 (some centres not stated),0.92 (inactive)
18,CCC(C)C(=O)O[C@H]1C[C@H](O)C=C2C=C[C@H](C)[C@H](CC[C@@H](O)C[C@@H](O)CC(=O)O)C21 (some centres not stated),0.96 (inactive)
19,CCC(C)C1NC(=O)C(CCN)NC(=O)C(NC(=O)C(CCN)NC(=O)C(NC(=O)C(CCN)NC(=O)CCCCC(C)C)C(C)O)CCNC(=O)C(C(C)O)NC(=O)C(CCN)NC(=O)C(CCN)NC(=O)C(C(C)CC)NC1=O (configuration not stated) ({Heptanoyl(6-Me)}-[Dab]T[Dab][Dab][Dab]II[Dab][Dab]T; lactam 4-C; configuration not given here),0.79 (inactive)
20,CC1=C(C(=O)O)N2C(=O)[C@@H](NC(=O)[C@H](N)C3=CCC=CC3)C2SC1 (some centres not stated),1 (inactive)
21,OC[C@@H](O)C(O[C@@H]1O[C@H](CO)[C@H](O)[C@H](O)[C@H]1O)[C@H](O)[C@@H](O)CO (some centres not stated),1.21 (inactive)
22,"NCCCC(N)CC(=O)NCC1NC(=O)C(CO)NC(=O)C(N)CNC(=O)C(C2CCN=C(N)N2)NC(=O)/C(=C\NC(N)=O)NC1=O (stereo not drawn) (H-[Dap]S[Dap](ξβ3hOrn)[ΔAla(E,3-NHCONH2)][X1]; lactam 1-C; configuration not given here)",0.98 (inactive)
